# Results from the supplement of paper PMC8728848.
# Only a selection was taken, and the strongest signals are over-represented in it overall.
# Tests used:
# Assay in all cases: glycan array binding signal (z-score within array); higher = stronger binding
# Conditions in all cases: glycan notation: IUPAC condensed, linker removed
# [1] = target: Fuc(a1-2)Gal(b1-3)GalNAc(b1-4)[Neu5Ac(a2-3)]Gal(b1-4)Glc
# In short: (§1)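 Negative Z-scores can be read as non-binding. The Z-score is calculated within each array and then averaged across arrays of one protein sequence at different concentrations or buffers and across linkers. Arrays, 3228 in all, were curated from the Consortium for Functional Glycomics database and kept only where the protein sequence was available.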
# [2] = target: Fuc(a1-2)Gal(b1-4)Glc6S
# In short: as §1
# [3] = target: Fuc(a1-2)Gal(b1-4)GlcNAc
# In short: as §1
# [4] = target: Fuc(a1-2)Gal3S(b1-4)GlcNAc
# In short: as §1
# [5] = target: Fuc(a1-2)[Gal(a1-3)]Gal(b1-3)GlcNAc(b1-3)GalNAc
# In short: as §1
# [6] = target: Fuc(a1-2)[Gal(a1-3)]Gal(b1-3)GlcNAc(b1-6)GalNAc
# In short: as §1
# [7] = target: Fuc(a1-2)[Gal(a1-3)]Gal(b1-4)Glc
# In short: as §1
# [8] = target: Fuc(a1-2)[Gal(a1-3)]Gal(b1-4)GlcNAc(b1-2)Man(a1-3)[Fuc(a1-2)[Gal(a1-3)]Gal(b1-4)GlcNAc(b1-2)Man(a1-6)]Man(b1-4)GlcNAc(b1-4)[Fuc(a1-6)]GlcNAc
# In short: as §1
# [9] = target: Fuc(a1-2)[GalNAc(a1-3)]Gal(b1-3)GlcNAc(b1-3)GalNAc
# In short: as §1
# [10] = target: Fuc(a1-2)[GalNAc(a1-3)]Gal(b1-4)GlcNAc(b1-3)GalNAc
# In short: as §1
# [11] = target: Fuc(a1-2)[GalNAc(a1-3)]Gal(b1-4)GlcNAc(b1-6)GalNAc
# In short: as §1
# [12] = target: Fuc(a1-2)[GalNAc(a1-3)]Gal(b1-4)[Fuc(a1-3)]GlcNAc(b1-3)GalNAc
# In short: as §1
# [13] = target: Fuc(a1-3)[Gal(b1-4)]GlcNAc(b1-3)Gal(b1-3)[Fuc(a1-4)]GlcNAc
# In short: as §1
# [14] = target: Fuc(a1-3)[Gal3S(b1-4)]GlcNAc6S
# In short: as §1
# [15] = target: Fuc(a1-3)[GalNAc(b1-4)]GlcNAc
# In short: as §1
# [16] = target: Gal(a1-4)GlcNAc
# In short: as §1
# [17] = target: Gal(b1-3)Gal
# In short: as §1
# [18] = target: Gal(b1-3)Gal(b1-4)GlcNAc
# In short: as §1
# [19] = target: Gal(b1-3)GalNAc(b1-4)Gal(b1-4)Glc
# In short: as §1
# [20] = target: Gal(b1-3)GlcNAc
# In short: as §1
# [21] = target: Gal(b1-3)GlcNAc(b1-6)Gal(b1-4)GlcNAc
# In short: as §1
# [22] = target: Gal(b1-4)GlcNAc(b1-2)[Gal(b1-4)GlcNAc(b1-4)]Man(a1-3)[Gal(b1-4)GlcNAc(b1-2)Man(a1-6)]Man(b1-4)GlcNAc(b1-4)GlcNAc
# In short: as §1
# [23] = target: Gal(b1-4)GlcNAc(b1-2)[Gal(b1-4)GlcNAc(b1-6)]Man(a1-6)[Gal(b1-4)GlcNAc(b1-2)Man(a1-3)]Man(b1-4)GlcNAc(b1-4)GlcNAc
# In short: as §1
# [24] = target: Gal(b1-4)GlcNAc(b1-3)Gal(b1-4)GlcNAc(b1-3)Gal(b1-4)GlcNAc(b1-3)Gal(b1-4)GlcNAc(b1-3)Gal(b1-4)GlcNAc(b1-2)Man(a1-3)[Gal(b1-4)GlcNAc(b1-3)Gal(b1-4)GlcNAc(b1-3)Gal(b1-4)GlcNAc(b1-3)Gal(b1-4)GlcNAc(b1-3)Gal(b1-4)GlcNAc(b1-2)Man(a1-6)]Man(b1-4)GlcNAc(b1-4)[Fuc(a1-6)]GlcNAc
# In short: as §1
# [25] = target: Gal(b1-4)GlcNAc(b1-3)Gal(b1-4)GlcNAc(b1-3)Gal(b1-4)GlcNAc(b1-3)Gal(b1-4)GlcNAc(b1-3)Gal(b1-4)GlcNAc(b1-2)[Gal(b1-4)GlcNAc(b1-3)Gal(b1-4)GlcNAc(b1-3)Gal(b1-4)GlcNAc(b1-3)Gal(b1-4)GlcNAc(b1-3)Gal(b1-4)GlcNAc(b1-6)]Man(a1-6)[Gal(b1-4)GlcNAc(b1-3)Gal(b1-4)GlcNAc(b1-3)Gal(b1-4)GlcNAc(b1-3)Gal(b1-4)GlcNAc(b1-3)Gal(b1-4)GlcNAc(b1-2)Man(a1-3)]Man(b1-4)GlcNAc(b1-4)[Fuc(a1-6)]GlcNAc
# In short: as §1
# [26] = target: Gal(b1-4)GlcNAc(b1-3)[Fuc(a1-3)GlcNAc(b1-6)]Gal(b1-4)Glc
# In short: as §1
# [27] = target: Gal3S(b1-4)Glc
# In short: as §1
# [28] = target: Gal3S(b1-4)[Fuc(a1-3)]Glc6S
# In short: as §1
# [29] = target: Gal4S(b1-4)GlcNAc
# In short: as §1
# [30] = target: GalNAc(a1-3)GalNAc(b1-3)Gal(a1-4)Gal(b1-4)GlcNAc
# In short: as §1
# [31] = target: GalNAc(b1-3)Gal(a1-4)Gal(b1-4)GlcNAc(b1-3)Gal(b1-4)Glc
# In short: as §1
# [32] = target: GlcNAc(a1-4)Gal(b1-4)GalNAc
# In short: as §1
# [33] = target: GlcNAc(a1-4)Gal(b1-4)GlcNAc(b1-3)Gal(b1-4)Glc
# In short: as §1
# [34] = target: GlcNAc(b1-2)[GlcNAc(b1-4)]Man(a1-3)[GlcNAc(b1-2)Man(a1-6)]Man(b1-4)GlcNAc(b1-4)GlcNAc
# In short: as §1
# [35] = target: GlcNAc(b1-3)Gal(b1-4)GlcNAc(b1-2)[GlcNAc(b1-3)Gal(b1-4)GlcNAc(b1-6)]Man(a1-6)[GlcNAc(b1-3)Gal(b1-4)GlcNAc(b1-2)Man(a1-3)]Man(b1-4)GlcNAc(b1-4)GlcNAc
# In short: as §1
# [36] = target: GlcNAc(b1-4)Gal(b1-4)GlcNAc
# In short: as §1
# [37] = target: Man(a1-3)[Man(a1-6)]Man
# In short: as §1
# [38] = target: Neu5Ac(a2-3)Gal(b1-3)GalNAc(b1-4)[Neu5Ac(a2-8)Neu5Ac(a2-3)]Gal(b1-4)Glc
# In short: as §1
# [39] = target: Neu5Ac(a2-3)Gal(b1-3)GlcNAc(b1-2)Man(a1-3)[Neu5Ac(a2-3)Gal(b1-3)GlcNAc(b1-2)Man(a1-6)]Man(b1-4)GlcNAc(b1-4)GlcNAc
# In short: as §1
# [40] = target: Neu5Ac(a2-3)Gal(b1-3)GlcNAc(b1-3)GalNAc
# In short: as §1
# [41] = target: Neu5Ac(a2-3)Gal(b1-3)[Fuc(a1-4)]GlcNAc
# In short: as §1
# [42] = target: Neu5Ac(a2-3)Gal(b1-3)[GlcNAc(b1-6)]GalNAc
# In short: as §1
# [43] = target: Neu5Ac(a2-3)Gal(b1-3)[Neu5Ac(a2-6)]GalNAc
# In short: as §1
# [44] = target: Neu5Ac(a2-3)Gal(b1-4)GlcNAc(b1-2)Man(a1-3)[Neu5Ac(a2-3)Gal(b1-4)GlcNAc(b1-2)Man(a1-6)]Man(b1-4)GlcNAc(b1-4)[Fuc(a1-6)]GlcNAc
# In short: as §1
# [45] = target: Neu5Ac(a2-3)Gal(b1-4)GlcNAc(b1-2)[Neu5Ac(a2-3)Gal(b1-4)GlcNAc(b1-6)]Man(a1-6)[Neu5Ac(a2-3)Gal(b1-4)GlcNAc(b1-2)Man(a1-3)][GlcNAc(b1-4)]Man(b1-4)GlcNAc(b1-4)GlcNAc
# In short: as §1
# [46] = target: Neu5Ac(a2-3)Gal(b1-4)GlcNAc(b1-3)Gal(b1-4)GlcNAc(b1-3)GalNAc
# In short: as §1
# [47] = target: Neu5Ac(a2-3)Gal(b1-4)[Fuc(a1-3)]GlcNAc(b1-2)Man
# In short: as §1
# [48] = target: Neu5Ac(a2-6)Gal(b1-4)GlcNAc(b1-2)Man(a1-3)[Man(a1-6)]Man(b1-4)GlcNAc(b1-4)GlcNAc
# In short: as §1
# [49] = target: Neu5Ac(a2-6)Gal(b1-4)GlcNAc(b1-2)Man(a1-6)[Man(a1-3)]Man(b1-4)GlcNAc(b1-4)GlcNAc
# In short: as §1
# [50] = target: Neu5Ac(a2-6)Gal(b1-4)GlcNAc(b1-6)[Gal(b1-3)]GalNAc
# In short: as §1
# [51] = target: Neu5Ac(a2-8)Neu5Ac(a2-3)Gal(b1-4)Glc
# In short: as §1
# [52] = target: Neu5Ac(a2-8)Neu5Ac(a2-8)Neu5Ac(a2-3)Gal(b1-4)Glc
# In short: as §1
# [53] = target: Neu5Ac(b2-6)GalNAc
# In short: as §1
# [54] = target: Neu5Gc(a2-8)Neu5Gc(a2-6)Gal(b1-4)GlcNAc
# In short: as §1
binder,measurement,setting,value
Pwp1 (Candida glabrata) (protein) MGSSHHHHHHSSGLVPRGSHMASANPISITNVCQFPDNWARTAGFQATTVRLGLTIASNTYKELLNYPGLFNFATQKATVTQPNFSISGFPFFTGLYGLTVWPINLLVELQGYFVPPESGNYTFTLQGSDDAAILFFANPSTFACGSQNDWPQPREADITVTDTLVPSRTLYLVKGVAYPIRIAYYNGSGDGKLNVSFKDPSGTTHTDWKGYVWQYSNTCSTCTYT,glycan array binding signal (z-score),[1],2.14
same,glycan array binding signal (z-score),[2],-0.871
same,glycan array binding signal (z-score),[3],0.296
same,glycan array binding signal (z-score),[4],0.714
same,glycan array binding signal (z-score),[5],0.778
same,glycan array binding signal (z-score),[6],0.51
same,glycan array binding signal (z-score),[7],-0.087
same,glycan array binding signal (z-score),[8],0.301
same,glycan array binding signal (z-score),[9],2.44
same,glycan array binding signal (z-score),[10],2.36
same,glycan array binding signal (z-score),[11],0.906
same,glycan array binding signal (z-score),[12],-0.825
same,glycan array binding signal (z-score),[13],3.12
same,glycan array binding signal (z-score),[14],1.94
same,glycan array binding signal (z-score),[15],-1.67
same,glycan array binding signal (z-score),[16],0.974
same,glycan array binding signal (z-score),[17],0.861
same,glycan array binding signal (z-score),[18],-0.314
same,glycan array binding signal (z-score),[19],1.92
same,glycan array binding signal (z-score),[20],0.448
same,glycan array binding signal (z-score),[21],-1.46
same,glycan array binding signal (z-score),[22],-0.345
same,glycan array binding signal (z-score),[23],0.454
same,glycan array binding signal (z-score),[24],-0.637
same,glycan array binding signal (z-score),[25],-3.11
same,glycan array binding signal (z-score),[26],-1
same,glycan array binding signal (z-score),[27],0.803
same,glycan array binding signal (z-score),[28],-0.627
same,glycan array binding signal (z-score),[29],0.267
same,glycan array binding signal (z-score),[30],-0.037
same,glycan array binding signal (z-score),[31],1.77
same,glycan array binding signal (z-score),[32],-1.74
same,glycan array binding signal (z-score),[33],1.72
same,glycan array binding signal (z-score),[34],0.374
same,glycan array binding signal (z-score),[35],0.839
same,glycan array binding signal (z-score),[36],-2.23
same,glycan array binding signal (z-score),[37],-1.51
same,glycan array binding signal (z-score),[38],0.23
same,glycan array binding signal (z-score),[39],1.89
same,glycan array binding signal (z-score),[40],0.585
same,glycan array binding signal (z-score),[41],-1.74
same,glycan array binding signal (z-score),[42],3.78
same,glycan array binding signal (z-score),[43],0.612
same,glycan array binding signal (z-score),[44],0.747
same,glycan array binding signal (z-score),[45],2.29
same,glycan array binding signal (z-score),[46],0.411
same,glycan array binding signal (z-score),[47],-1.41
same,glycan array binding signal (z-score),[48],-0.785
same,glycan array binding signal (z-score),[49],0.335
same,glycan array binding signal (z-score),[50],-1.62
same,glycan array binding signal (z-score),[51],0.642
same,glycan array binding signal (z-score),[52],-0.355
same,glycan array binding signal (z-score),[53],1.13
same,glycan array binding signal (z-score),[54],1.17
